About 7,900 targets were measured; listed, in parts, are those with a hit and a random draw of the rest. About 0.6% of all pairs of compound and target were hits.
Assays:
Assay in all cases: log2 fold change, soluble protein after heating vs DMSO (PISA); higher = thermal stabilisation; K562 cells, 10 uM, 30 min; active = over 0.2 and 3.5 SD of the protein, either way, in both replicates (recomputed)
[1] = compound: CC[C@@H]1C(=O)N(C)c2cnc(Nc3ccc(C(=O)NC4CCN(C)CC4)cc3OC)nc2N1C1CCCC1
How it was run: (§1)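 Values are thermal stability changes relative to control samples and are taken from duplicates. They are stated as log2 fold changes. Before quantification by TMTpro 16plex LC-MS/MS with equalised channel sums, K562 cells at 2×10^6 cells/mL were treated with 10 μM compound for 30 min, heated in aliquots for 3 min across 48°C-58°C, pooled, extracted in PBS with 0.5% NP-40 at 4°C, and centrifuged at 21,000xg for 90 min to give the soluble supernatant.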

volasertib = compound: CC[C@@H]1C(=O)N(C)c2cnc(Nc3ccc(C(=O)N[C@H]4CC[C@H](N5CCN(CC6CC6)CC5)CC4)cc3OC)nc2N1C(C)C [volasertib]
How it was run: as §1

[2] = compound: CC[C@H](C)N1C=C(C2=C(C=C(C=C21)C3=CN=C(C=C3)N4CCNCC4)C(=O)NCC5=C(C=C(NC5=O)C)C)C
How it was run: as §1

epoxomicin = compound: CC[C@H](C)[C@@H](C(=O)N[C@@H]([C@@H](C)O)C(=O)N[C@@H](CC(C)C)C(=O)[C@]1(CO1)C)NC(=O)[C@H]([C@@H](C)CC)N(C)C(=O)C [epoxomicin]
How it was run: as §1

[3] = compound: CCn1c(C(=O)N(C2CC2)C2CC2)cc2c3c(ncn3C)c(Nc3cc(C)n(C)n3)nc21
How it was run: as §1

[4] = compound: CCn1cc(-c2ccnc3[nH]c(-c4cccc(CN(C)C)c4)cc23)c(-c2ccc(NC(=O)N(C)C)cc2)n1
How it was run: as §1

[5] = compound: CN(C)CC(=O)Nc1ccc2[nH]c(=O)c3ccccc3c2c1
How it was run: as §1

rosiglitazone = compound: CN(CCOC1=CC=C(C=C1)C[C@H]2C(=O)NC(=O)S2)C3=CC=CC=N3 (racemic) [rosiglitazone]
How it was run: as §1

[6] = compound: CN1C2=C(C3=C1C(=O)N(N=C3)CC4=CC(=CC=C4)N)SC(=C2)S(=O)C
How it was run: as §1

[7] = compound: CN1CCC(CNc2ccc3ncc(-c4cccc(OC(F)(F)F)c4)n3n2)CC1
How it was run: as §1

saracatinib = compound: CN1CCN(CCOc2cc(OC3CCOCC3)c3c(Nc4c(Cl)ccc5c4OCO5)ncnc3c2)CC1 [saracatinib]
How it was run: as §1

sotrastaurin = compound: CN1CCN(c2nc(C3=C(c4c[nH]c5ccccc45)C(=O)NC3=O)c3ccccc3n2)CC1 [sotrastaurin]
How it was run: as §1

alvocidib = compound: CN1CC[C@H](c2c(O)cc(O)c3c(=O)cc(-c4ccccc4Cl)oc23)[C@H](O)C1 [alvocidib]
How it was run: as §1

Tubastatin A = compound: CN1CCc2c(c3ccccc3n2Cc2ccc(C(=O)NO)cc2)C1 [Tubastatin A]
How it was run: as §1

[8] = compound: CNC(=O)C1=CC=CC=C1NC2=NC(=NC=C2Cl)NC3=C(C=C(C=C3)N4CCOCC4)OC
How it was run: as §1

defactinib = compound: CNC(=O)c1ccc(Nc2ncc(C(F)(F)F)c(NCc3nccnc3N(C)S(C)(=O)=O)n2)cc1 [defactinib]
How it was run: as §1

rucaparib = compound: CNCc1ccc(-c2[nH]c3cc(F)cc4c3c2CCNC4=O)cc1 [rucaparib]
How it was run: as §1

[9] = compound: CNc1nc(-c2ccc3c(N)n[nH]c3c2)cc(N2C[C@@H](C(=O)NC3CCCCC3)CC[C@H]2C)n1
How it was run: as §1

encorafenib = compound: COC(=O)N[C@@H](C)CNc1nccc(-c2cn(C(C)C)nc2-c2cc(Cl)cc(NS(C)(=O)=O)c2F)n1 [encorafenib]
How it was run: as §1

[10] = compound: COC(=O)[C@H](CCSC)NC(=O)C1=C(C=C(C=C1)NC[C@H](CS)N)C2=CC=CC=C2
How it was run: as §1

Measured: log2 fold change

NDUFAF6 (UniProt Q330K2)
Sequence of UniProt Q330K2 (Q330K2 whole entry, looked up): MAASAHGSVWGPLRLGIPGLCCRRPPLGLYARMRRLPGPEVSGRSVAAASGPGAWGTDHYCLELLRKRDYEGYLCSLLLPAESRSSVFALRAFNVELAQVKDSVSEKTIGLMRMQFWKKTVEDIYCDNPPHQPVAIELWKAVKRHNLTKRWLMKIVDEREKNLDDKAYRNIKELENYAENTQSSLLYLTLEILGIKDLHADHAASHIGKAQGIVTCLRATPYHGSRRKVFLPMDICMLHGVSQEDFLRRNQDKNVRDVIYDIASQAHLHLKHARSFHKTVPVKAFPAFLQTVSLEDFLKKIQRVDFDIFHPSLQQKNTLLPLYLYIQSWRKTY
inactive: [1] -0.27 | volasertib -0.027 | [2] -0.028 | epoxomicin 0.055 | [3] -0.089 | [4] -0.059 | [5] -0.078 | rosiglitazone 0.134 | [6] -0.014 | saracatinib -0.071 | sotrastaurin -0.112 | alvocidib -0.025 | Tubastatin A -0.101 | [8] 0.038 | defactinib -0.04 | rucaparib -0.108 | [9] -0.146 | encorafenib 0.081 | [10] 0.084
active: [7] -0.721

NANS (UniProt Q9NR45)
Sequence of UniProt Q9NR45 (Q9NR45 whole entry, looked up): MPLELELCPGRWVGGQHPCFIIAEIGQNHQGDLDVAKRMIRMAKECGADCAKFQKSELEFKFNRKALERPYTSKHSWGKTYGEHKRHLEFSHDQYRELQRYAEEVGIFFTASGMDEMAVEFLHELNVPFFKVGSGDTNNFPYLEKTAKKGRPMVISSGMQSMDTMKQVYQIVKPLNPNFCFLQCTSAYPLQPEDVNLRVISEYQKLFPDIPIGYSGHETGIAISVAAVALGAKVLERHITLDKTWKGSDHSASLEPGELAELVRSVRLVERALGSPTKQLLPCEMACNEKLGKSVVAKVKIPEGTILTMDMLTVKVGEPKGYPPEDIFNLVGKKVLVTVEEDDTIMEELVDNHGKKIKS
active: [6] -0.434
inactive: [1] 0.015 | volasertib -0.013 | [2] 0.032 | epoxomicin 0.016 | [3] 0.04 | [4] -0.041 | [5] 0.009 | rosiglitazone 0.032 | [7] 0.034 | saracatinib 0.022 | sotrastaurin -0.058 | alvocidib -0.091 | Tubastatin A -0.026 | [8] 0.034 | defactinib -0.033 | rucaparib -0.084 | [9] 0.051 | encorafenib 0.004 | [10] -0.015

NOP56 (UniProt O00567)
Sequence of UniProt O00567 (O00567 whole entry, looked up): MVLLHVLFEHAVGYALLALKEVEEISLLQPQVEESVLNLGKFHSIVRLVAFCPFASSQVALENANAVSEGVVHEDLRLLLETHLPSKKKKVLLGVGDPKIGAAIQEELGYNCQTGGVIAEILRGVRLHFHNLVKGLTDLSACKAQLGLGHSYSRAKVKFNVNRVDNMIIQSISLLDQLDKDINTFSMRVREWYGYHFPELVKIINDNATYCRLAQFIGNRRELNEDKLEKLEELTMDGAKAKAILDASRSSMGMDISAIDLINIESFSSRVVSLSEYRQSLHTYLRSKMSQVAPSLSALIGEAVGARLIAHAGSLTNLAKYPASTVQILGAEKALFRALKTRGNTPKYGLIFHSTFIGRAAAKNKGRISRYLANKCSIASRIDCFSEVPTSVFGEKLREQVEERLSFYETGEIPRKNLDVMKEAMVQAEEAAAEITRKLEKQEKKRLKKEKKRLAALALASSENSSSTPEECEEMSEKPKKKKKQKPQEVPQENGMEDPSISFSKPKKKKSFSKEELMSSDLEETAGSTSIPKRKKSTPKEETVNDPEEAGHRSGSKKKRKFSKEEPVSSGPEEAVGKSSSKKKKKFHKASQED
inactive: [1] 0.141 | volasertib 0.238 | [2] 0.034 | epoxomicin -0.44 | [3] -0.006 | [4] 0.066 | [5] -0.208 | rosiglitazone -0.079 | [6] 0.299 | [7] 0.168 | saracatinib -0.034 | sotrastaurin 0.018 | alvocidib 0.104 | Tubastatin A -0.01 | [8] -0.067 | defactinib 0.375 | rucaparib 0.233 | [9] -0.028 | encorafenib 0.057 | [10] 0.007

NMT1 (UniProt P30419)
Sequence of UniProt P30419 (P30419 whole entry, looked up): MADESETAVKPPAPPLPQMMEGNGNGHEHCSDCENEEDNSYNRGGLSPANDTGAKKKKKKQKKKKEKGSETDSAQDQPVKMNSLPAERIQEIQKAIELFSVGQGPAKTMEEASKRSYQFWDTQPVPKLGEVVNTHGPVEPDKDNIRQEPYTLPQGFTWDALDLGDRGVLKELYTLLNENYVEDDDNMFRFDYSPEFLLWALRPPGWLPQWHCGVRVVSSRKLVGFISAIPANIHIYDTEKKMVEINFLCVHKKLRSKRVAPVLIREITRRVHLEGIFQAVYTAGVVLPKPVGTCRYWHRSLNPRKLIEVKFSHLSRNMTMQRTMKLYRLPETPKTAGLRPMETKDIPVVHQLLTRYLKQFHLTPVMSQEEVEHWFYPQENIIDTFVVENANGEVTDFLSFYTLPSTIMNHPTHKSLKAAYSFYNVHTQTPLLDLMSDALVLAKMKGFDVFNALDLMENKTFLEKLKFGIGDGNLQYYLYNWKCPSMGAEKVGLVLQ
inactive: [1] 0.028 | volasertib -0.21 | [2] 0.036 | epoxomicin 0.014 | [3] 0.016 | [4] -0.028 | [5] -0.022 | rosiglitazone -0.073 | [6] 0.007 | [7] -0.097 | saracatinib -0.046 | sotrastaurin 0.019 | alvocidib 0.001 | Tubastatin A -0.029 | [8] -0.003 | defactinib 0.015 | rucaparib -0.009 | [9] 0.013 | encorafenib -0.002 | [10] 0.024

PAAF1 (UniProt Q9BRP4)
inactive: [1] 0.006 | volasertib -0.034 | [2] -0.021 | [3] 0.005 | [4] -0.051 | [5] -0.009 | rosiglitazone 0.039 | [6] -0.07 | [7] -0.039 | saracatinib 0.056 | sotrastaurin 0.016 | alvocidib -0.075 | Tubastatin A -0.008 | [8] -0.006 | defactinib -0.034 | rucaparib 0.012 | [9] -0.008 | encorafenib -0.004 | [10] 0.004
active: epoxomicin -0.275

NFATC3 (UniProt Q12968)
Sequence of UniProt Q12968 (Q12968 whole entry, looked up): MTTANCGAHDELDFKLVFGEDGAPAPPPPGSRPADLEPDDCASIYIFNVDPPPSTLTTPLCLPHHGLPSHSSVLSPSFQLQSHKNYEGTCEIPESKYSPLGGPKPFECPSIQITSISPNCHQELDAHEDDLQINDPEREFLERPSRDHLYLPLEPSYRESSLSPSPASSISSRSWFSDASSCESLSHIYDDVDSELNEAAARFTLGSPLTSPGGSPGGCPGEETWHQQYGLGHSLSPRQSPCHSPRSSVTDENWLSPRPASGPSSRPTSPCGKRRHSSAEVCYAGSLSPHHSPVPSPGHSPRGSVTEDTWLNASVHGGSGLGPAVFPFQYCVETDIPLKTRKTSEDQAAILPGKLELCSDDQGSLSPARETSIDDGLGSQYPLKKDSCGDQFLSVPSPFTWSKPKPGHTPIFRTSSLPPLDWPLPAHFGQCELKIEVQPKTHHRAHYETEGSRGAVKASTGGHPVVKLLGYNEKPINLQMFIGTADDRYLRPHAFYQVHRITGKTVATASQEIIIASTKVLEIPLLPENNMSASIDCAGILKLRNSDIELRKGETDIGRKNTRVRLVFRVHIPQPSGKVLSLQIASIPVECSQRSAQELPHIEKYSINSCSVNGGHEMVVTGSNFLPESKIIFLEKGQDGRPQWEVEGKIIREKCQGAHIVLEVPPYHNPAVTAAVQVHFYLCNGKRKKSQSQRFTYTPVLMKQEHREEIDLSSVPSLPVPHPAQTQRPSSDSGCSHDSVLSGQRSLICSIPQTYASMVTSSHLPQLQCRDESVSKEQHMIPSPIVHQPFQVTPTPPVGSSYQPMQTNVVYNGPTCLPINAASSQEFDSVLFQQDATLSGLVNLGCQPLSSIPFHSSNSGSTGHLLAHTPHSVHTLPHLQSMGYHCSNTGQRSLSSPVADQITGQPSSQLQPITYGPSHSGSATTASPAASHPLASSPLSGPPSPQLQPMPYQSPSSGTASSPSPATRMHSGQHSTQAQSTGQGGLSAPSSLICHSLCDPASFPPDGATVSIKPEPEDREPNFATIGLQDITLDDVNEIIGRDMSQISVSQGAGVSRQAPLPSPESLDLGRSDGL
active: sotrastaurin -0.451 | [9] -0.539
inactive: [1] 0.038 | volasertib -0.331 | [2] 0.073 | epoxomicin -0.046 | [3] 0.065 | [4] -0.038 | [5] 0.049 | rosiglitazone 0.068 | [6] 0.036 | [7] 0.039 | saracatinib -0.003 | alvocidib -0.148 | Tubastatin A 0.058 | [8] -0.103 | defactinib -0.208 | rucaparib 0.281 | encorafenib -0.166 | [10] -0.051

NAPG (UniProt Q99747)
Sequence of UniProt Q99747 (Q99747 whole entry, looked up): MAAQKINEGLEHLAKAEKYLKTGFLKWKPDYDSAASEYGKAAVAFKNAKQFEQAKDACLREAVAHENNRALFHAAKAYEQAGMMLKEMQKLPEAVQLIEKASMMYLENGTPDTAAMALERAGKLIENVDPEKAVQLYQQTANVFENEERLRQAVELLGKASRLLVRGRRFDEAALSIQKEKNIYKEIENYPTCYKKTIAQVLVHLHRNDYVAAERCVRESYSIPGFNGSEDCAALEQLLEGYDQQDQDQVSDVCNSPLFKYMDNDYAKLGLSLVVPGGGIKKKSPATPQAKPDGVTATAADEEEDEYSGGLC
active: volasertib -0.462
inactive: [1] -0.118 | [2] 0.072 | epoxomicin 0.069 | [3] -0.05 | [4] -0.076 | [5] 0.048 | rosiglitazone 0.088 | [6] 0 | [7] -0.028 | saracatinib -0.028 | sotrastaurin -0.075 | alvocidib -0.137 | Tubastatin A 0.048 | [8] 0.031 | defactinib -0.159 | rucaparib 0.044 | [9] 0.053 | encorafenib 0.052 | [10] -0.028

PAK1 isoform 2 (UniProt Q13153)
Sequence of UniProt Q13153 (Q13153 whole entry, looked up): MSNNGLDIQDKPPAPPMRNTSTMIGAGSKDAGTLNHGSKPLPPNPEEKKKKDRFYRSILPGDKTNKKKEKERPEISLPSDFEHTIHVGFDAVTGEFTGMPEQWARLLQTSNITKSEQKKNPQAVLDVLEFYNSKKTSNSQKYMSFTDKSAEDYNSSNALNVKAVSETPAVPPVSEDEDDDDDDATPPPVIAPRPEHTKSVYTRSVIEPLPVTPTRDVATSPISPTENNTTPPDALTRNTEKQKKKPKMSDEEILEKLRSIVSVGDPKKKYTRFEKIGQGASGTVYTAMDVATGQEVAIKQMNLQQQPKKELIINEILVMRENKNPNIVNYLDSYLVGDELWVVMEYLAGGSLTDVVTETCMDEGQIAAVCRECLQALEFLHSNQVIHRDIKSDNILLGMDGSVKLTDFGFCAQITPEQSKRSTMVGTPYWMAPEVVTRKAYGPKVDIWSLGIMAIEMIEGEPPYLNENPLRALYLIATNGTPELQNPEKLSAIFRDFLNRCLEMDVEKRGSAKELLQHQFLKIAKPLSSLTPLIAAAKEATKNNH
inactive: [1] 0.032 | volasertib -0.022 | [2] -0.024 | epoxomicin 0.046 | [3] 0.043 | [4] -0.122 | [5] 0.064 | rosiglitazone 0.016 | [6] -0.062 | [7] -0.031 | saracatinib 0.074 | sotrastaurin -0.015 | alvocidib -0.026 | Tubastatin A -0.098 | [8] 0.009 | defactinib 0.039 | rucaparib -0.082 | [9] -0.009 | encorafenib 0.033 | [10] 0.048

NUDT21 (UniProt O43809)
Sequence of UniProt O43809 (O43809 whole entry, looked up): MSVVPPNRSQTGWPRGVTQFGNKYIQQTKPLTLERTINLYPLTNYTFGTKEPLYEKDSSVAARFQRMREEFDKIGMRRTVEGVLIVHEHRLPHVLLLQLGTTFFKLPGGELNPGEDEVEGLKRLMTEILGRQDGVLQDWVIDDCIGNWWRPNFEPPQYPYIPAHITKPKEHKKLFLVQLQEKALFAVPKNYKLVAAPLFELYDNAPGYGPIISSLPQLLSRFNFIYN
inactive: [1] 0.036 | volasertib 0.074 | [2] -0.033 | epoxomicin -0.107 | [3] -0.02 | [4] 0.038 | [5] -0.041 | rosiglitazone -0.028 | [6] -0.013 | [7] 0.064 | saracatinib 0.028 | sotrastaurin 0.024 | alvocidib -0.017 | Tubastatin A 0.01 | [8] -0.166 | defactinib 0.045 | rucaparib 0.004 | [9] -0.025 | encorafenib -0.015 | [10] -0.034

MTMR14 (UniProt Q8NCE2)
Sequence of UniProt Q8NCE2 (Q8NCE2 whole entry, looked up): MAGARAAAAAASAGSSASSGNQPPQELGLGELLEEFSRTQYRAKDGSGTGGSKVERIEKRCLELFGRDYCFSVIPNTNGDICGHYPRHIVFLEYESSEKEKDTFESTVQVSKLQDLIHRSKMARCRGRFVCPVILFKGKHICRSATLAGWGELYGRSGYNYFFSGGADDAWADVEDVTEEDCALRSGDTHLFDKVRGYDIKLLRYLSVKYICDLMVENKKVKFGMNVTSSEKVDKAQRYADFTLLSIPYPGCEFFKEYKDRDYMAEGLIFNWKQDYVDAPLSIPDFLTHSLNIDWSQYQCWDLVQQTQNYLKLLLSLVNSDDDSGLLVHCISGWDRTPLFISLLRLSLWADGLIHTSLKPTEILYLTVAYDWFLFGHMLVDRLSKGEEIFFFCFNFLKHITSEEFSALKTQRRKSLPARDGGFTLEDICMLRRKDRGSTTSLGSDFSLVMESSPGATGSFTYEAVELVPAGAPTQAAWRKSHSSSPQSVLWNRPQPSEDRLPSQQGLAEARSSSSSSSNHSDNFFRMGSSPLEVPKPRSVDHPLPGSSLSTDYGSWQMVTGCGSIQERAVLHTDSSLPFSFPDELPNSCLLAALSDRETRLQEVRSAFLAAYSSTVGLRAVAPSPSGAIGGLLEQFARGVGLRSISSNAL
active: volasertib -0.622
inactive: [1] -0.194 | [2] 0.037 | epoxomicin 0.019 | [3] 0.009 | [4] -0.056 | [5] 0.001 | rosiglitazone 0.026 | [6] 0.022 | [7] -0.039 | saracatinib -0.037 | sotrastaurin -0.042 | alvocidib -0.059 | Tubastatin A 0 | [8] 0.008 | defactinib -0.058 | rucaparib -0.017 | [9] -0.064 | encorafenib -0.026 | [10] 0.038

MNAT1 (UniProt P51948)
Sequence of UniProt P51948 (P51948 whole entry, looked up): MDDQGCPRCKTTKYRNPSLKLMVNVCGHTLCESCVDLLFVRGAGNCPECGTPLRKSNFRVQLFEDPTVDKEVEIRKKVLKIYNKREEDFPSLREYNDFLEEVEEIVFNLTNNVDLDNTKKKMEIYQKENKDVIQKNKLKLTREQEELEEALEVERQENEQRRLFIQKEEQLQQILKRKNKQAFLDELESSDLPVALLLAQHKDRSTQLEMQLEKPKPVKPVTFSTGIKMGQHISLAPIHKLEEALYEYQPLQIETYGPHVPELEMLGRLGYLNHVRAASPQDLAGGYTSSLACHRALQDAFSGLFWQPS
inactive: [1] 0.029 | volasertib -0.027 | [2] -0.029 | epoxomicin -0.057 | [3] -0.006 | [4] 0.015 | [5] 0.032 | rosiglitazone -0.027 | [6] -0.011 | [7] 0.015 | saracatinib -0.017 | sotrastaurin 0 | alvocidib -0.002 | Tubastatin A 0.006 | [8] 0.012 | defactinib -0.03 | rucaparib -0.046 | [9] -0.004 | encorafenib -0.006 | [10] -0.009

NOP53 (UniProt Q9NZM5)
inactive: [1] 0.174 | volasertib 0.393 | [2] -0.014 | epoxomicin -0.009 | [3] -0.132 | [4] 0.013 | [5] -0.111 | rosiglitazone -0.053 | [6] 0.516 | [7] 0.599 | saracatinib -0.063 | sotrastaurin -0.014 | alvocidib 0.396 | Tubastatin A 0.141 | [8] -0.019 | defactinib 0.62 | rucaparib 0.36 | [9] 0.035 | encorafenib 0.174 | [10] -0.022

— the supplement of paper PMC10849652
